eIF4E-4G inh – blocks eIF4E binding to eIF4G | inhibition, % at 21.7 µM | 220,000 tested, 0.37% active | TR-FRET eIF4E-eIF4GI(517-606) binding, 2 h | AID 782;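 active = inhibition above about 30%, limit read from the data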;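 note: 0% = full FRET control wells and 100% = background wells lacking eIF4GI fragment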
EP2 antag – blocks the human prostaglandin E2 receptor EP2. inhibition, % at 25 µM. C6 glioma cells expressing human EP2, cAMP TR-FRET; cells stimulated with saturating PGE2. P43116. AID 1422. 260,000 tested, 0.52% active;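 active = percent inhibition above 40 after rounding to a whole number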;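 note: rat C6 glioma host cells with rolipram phosphodiesterase inhibitor present; the protocol text gives 20 µM as final concentration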
Target sequence (P43116 whole entry, looked up): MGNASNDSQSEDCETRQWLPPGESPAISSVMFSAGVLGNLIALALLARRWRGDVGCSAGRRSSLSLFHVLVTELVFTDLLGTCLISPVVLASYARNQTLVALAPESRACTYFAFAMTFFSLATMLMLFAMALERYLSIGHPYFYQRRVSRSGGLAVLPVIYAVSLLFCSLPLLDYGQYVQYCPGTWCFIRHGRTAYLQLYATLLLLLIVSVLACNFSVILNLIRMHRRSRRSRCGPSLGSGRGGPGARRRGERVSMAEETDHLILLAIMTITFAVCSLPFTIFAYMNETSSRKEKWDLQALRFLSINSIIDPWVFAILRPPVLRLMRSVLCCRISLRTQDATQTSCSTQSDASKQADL
EP2 modulator – modulates human prostaglandin E2 receptor EP2 signaling; P43116; induction, % at 25 µM; 260,000 tested, 0.83% active; EP2-expressing cells, cAMP HTRF FRET, PGE2 co-stimulation;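 active = compounds whose cAMP rise, as percent of the full-agonist control response, exceeds 60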;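 note: rat C6 glioma line stably carrying human EP2 under a CMV promoter; the protocol text gives 20 µM as final concentration; 100% = response of wells given 1 µM PGE2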
PERK inh – blocks human PERK kinase | CHO PERK-DD fusion, SEAP luminescence translation reporter | inhibition, % at 5.6 µM | Q9NZJ5 | 220,000 tested, 0.17% active;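 active = inhibition above the mean inhibition of all tested compounds plus 3 SD, set separately per screening campaign, cut at about 2.9% in these data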;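 note: PERK kinase domain activated by AP20187 dimerizer at 100 nM; 0% = DMSO with dimerizer and 100% = rapamycin at 8.4 µM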
Active calls of the source: *; . = not tested or not shown; ! = repeats disagree; [ ] = remark or other dose. Shown are actives, neighbours in structure and some others; about 1.8% of the full set was active somewhere.

SMILES | eIF4E-4G inh | EP2 antag | EP2 modulator | PERK inh
Cc1cc2ccc(C)c(C)c2nc1SCC(=O)c1cccs1 | -1 | 8 | 14 | 1
N#CCSc1ncnc2sc3c(c12)CCC3 | -11 | 10 | 28 | 1
Oc1ccccc1-c1cc(C(F)(F)C(F)F)nc(-c2ccccc2)n1 | 0 | -1 | 56 | 3.0*
O=C(O)CC(C(=O)O)N1C(=O)/C(=C/C=C/c2ccco2)SC1=S (centres undefined) | 32* | 10 | 17 | 2
CCOCCNC(=O)CSc1ccc(-c2ccc(OC)cc2)nn1 | . | 23 | 13 | .
CC(=O)Nc1nnc(SCc2ccc(F)cc2)s1 | -11 | 24 | 14 | 1
O=c1cc(N2CCCCC2)c(-c2ccccc2)nn1Cc1ccc(Cl)cc1 | -3 | 4 | 53 | 1
COc1cc2oc(-c3ccc(O)cc3)cc(=O)c2c(OC)c1O | -3 | 9 | -2 | 1
CON(C)C(=O)Cn1nc(C)n2c(cc3occc32)c1=O | . | 6 | 0 | .
CCCn1cnc2scc(-c3ccc(CC)cc3)c2c1=O | . | 9 | 53 | .
COc1ccc(C2CC(C(F)(F)F)n3nc(C(=O)O)cc3N2)cc1OC (centres undefined) | -3 | 6 | 62* | 2
O=C(Nc1cccc(Cl)c1)Nc1cc(S(=O)(=O)N2CCCCC2)ccc1Cl | 7 | 10 | -11 | 0
Cc1cc(-c2nn3c(C)nnc3s2)ccc1NC(=O)c1sc2ccccc2c1Cl | . | 10 | 24 | .
N/C(=N\N=C\c1ccc(O)cc1)c1nonc1N | 0 | 5 | 16 | 1
CC1CCCC(C)N1C(=O)Nc1cccc(Cl)c1 (centres undefined) | -3 | 5 | -2 | 2.9*
CC(C)Cn1cnc2c(SCc3ccc(Cl)cc3Cl)nc(N)nc21 | . | 52* | -3 | .
Cc1cccc2cc(C(c3nnnn3Cc3ccc(F)cc3)N3CCCCCC3)c(=O)[nH]c12 (centres undefined) | . | 22 | 67* | .
CCN(CC)CCNc1ncnc2c1[nH]c1ccc(OC)cc12 | 7 | 6 | -28 | 0
CC(C)Cn1cnc2c(SCc3ccccn3)nc(N)nc21 | . | 14 | 3 | .
Cc1ccc(S(=O)(=O)c2c(C)cc(C)nc2Oc2cccc(C(F)(F)F)c2)cc1 | -1 | 13 | 64* | 1
COC(=O)[C@H]1[C@@H]2C[C@H]3c4[nH]c5ccccc5c4CCN3C[C@H]2CC[C@@H]1OS(=O)(=O)O | . | 48* | 10 | .
COc1ccc(NC(=O)C2CCN(C(=O)Nc3ccc(Cl)cc3)CC2)cc1 | . | 7 | -19 | .
COCCNC(=S)N(Cc1cccs1)Cc1cc2cc(OC)c(OC)cc2[nH]c1=O | . | 8 | 3 | .
Cc1ccc(C)c2[nH]c(=O)c(CN(CCCN3CCOCC3)C(=O)Nc3ccccc3Cl)cc12 | . | 11 | -40 | .
CC1OC(OC2C(OC3C(O[C@H]4CC[C@]5(C)C6C=C[C@]78OC[C@@]9(CC[C@@H](C)[C@H](C)C97)[C@H](O)C[C@@]8(C)[C@]6(C)CC[C@H]5C4(C)C)OC(C)C(O)C3O)OC(CO)C(O)C2O)C(O)C(O)C1O (some centres undefined) | 56* | . | -14 | .
SMILES | eIF4E-4G inh | EP2 antag | EP2 modulator | PERK inh
Cc1ccc2cc(C(c3nnnn3C(C)(C)C)N3CCN(C)CC3)c(=O)[nH]c2c1C (centres undefined) | . | 17 | -20 | .
CCc1ccc2[nH]c(=O)c(C(c3nnnn3C(C)(C)C)N3CCN(c4ccccc4F)CC3)cc2c1 (centres undefined) | . | 11 | 74* | .
O=C(NCCO)Nc1ccc2nc(-c3ccco3)c(-c3ccco3)nc2c1 | 62* | 8 | -25 | 0
O=C(CSc1nc2ccc(NC(=O)c3ccccc3)cc2s1)NC1CC1 | . | 15 | -67 | .
COc1cccc(NC(=O)COc2ccc(N3CC(C(=O)NCC(C)C)CC3=O)cc2)c1 (centres undefined) | 72* | 13 | 7 | 0
CCOc1ccccc1NC(=O)c1nc(-c2ccccc2)oc1C | 3 | 6 | 63* | 0
CC(C)(C)c1ccc(CN2CCN([C@H](c3ccccc3)c3ccc(Cl)cc3)CC2)cc1 | . | 45* | 15 | .
CCCc1cc(C(=O)Nc2cc(Br)ccc2O)no1 | -2 | 12 | -3 | 3.1*
Cc1sc2nc(C3CCCN(C(=O)C4CCCC4)C3)[nH]c(=O)c2c1C (centres undefined) | . | . | 9 | .
O=C(Nc1cccnc1)c1cc(-c2ccccc2Cl)on1 | . | 9 | -36 | .
COc1ccc(/C=N/n2cnc3c([nH]c4ccc(Br)cc43)c2=O)cc1CN1CCOCC1 | 41*[fluorescence artefact?] | 23 | 14 | 1
O=C(O)c1cccc(CSc2nc(-c3ccc(Cl)cc3)cc(C(F)(F)F)n2)c1 | 1 | 12 | 64* | 1
CCCOC(=O)CCCN1C(=O)/C(=C2\SC(=S)N(CCCC(=O)OCCC)C2=O)SC1=S | -7 | 7 | -9 | 3.4*
CCCCN(C(=O)c1cccc2c(=O)c(C)c(-c3ccccc3)oc12)c1ccccc1 | 23 | -1 | 64* | -1
Cc1cc(Br)cn2ccnc12 | 5 | . | -1 | 3.0*
CCCCCc1nc2ccccc2c(=O)n1N | -10 | 11 | -23 | 0
CC(C)N1CN(c2ccccc2)C(=S)N(c2ccccc2)C1 | 0 | 9 | -29 | 2
Cc1ccc(N2C(=O)c3ccccc3C2=O)cc1 | 1 | 9 | 10 | 3
Cn1cc([N+](=O)[O-])c(C(=O)Nc2nc(-c3ccc(Cl)cc3)cs2)n1 | -1 | 75* | -42 | -1
Oc1cc2c(cc1C(c1ccc(Cl)c(Cl)c1)N1CCCC1)OCO2 (centres undefined) | 38* | 6 | 29 | 2
CN(Cc1cc(C(C)(C)C)cc(Br)c1O)Cc1cc(C(C)(C)C)cc(Br)c1O | . | 43* | 5 | .
Cc1nc2ccccc2nc1-c1ccc(N=[N+]([O-])c2ccc(-c3nc4ccccc4nc3C)cc2)cc1 | . | 54* | 7 | .
N#C/C(=C\NC(=S)c1ccncc1)c1nc2ccccc2s1 | . | 53* | 0 | .
CCc1ccc2nc(SCC(=O)Nc3nccs3)c(C#N)cc2c1 | . | 17 | 23 | .
CC(C)c1cc(C(=O)N2CCCC(C(=O)c3ccc4ccccc4c3)C2)on1 (centres undefined) | 3 | 5 | 1 | 2.9*
SMILES | eIF4E-4G inh | EP2 antag | EP2 modulator | PERK inh
COc1cc(N=c2ssnc2Cl)cc(OC)c1OC | 67* | 130* | -40 | 0
COc1ccc2[nH]c(=O)c(CN(CC3CCCO3)S(=O)(=O)c3ccccc3C(F)(F)F)cc2c1 (centres undefined) | . | 7 | -16 | .
O=C(CSc1nnnn1-c1ccc(Cl)cc1)NCc1cccs1 | . | 6 | -7 | .
OC1(c2ccccc2)CCN(Cc2ccccc2-n2cccn2)C1 (centres undefined) | . | 8 | -41 | .
O=C1Nc2ccccc2SC(c2ccccc2)C1O (centres undefined) | 36* | 5 | 20 | 0
O=C(O)C(Cc1ccccc1)N1C(=O)/C(=C/C=C/c2ccco2)SC1=S (centres undefined) | 53* | 7 | 13 | 0
O=S(=O)(c1ccccc1)N1c2cc(Cl)ccc2Oc2nc3ccccc3nc21 | 4 | 8 | 61* | -1
Cc1cc(OCC(=O)Nc2ccc(N3CCN(S(C)(=O)=O)CC3)cc2)ccc1Cl | . | 9 | -20 | .
Cc1ccc(C(=O)c2cc([N+](=O)[O-])ccc2N2CCOCC2)cc1 | 3 | 3 | 12 | 0
